From PubChem BioAssay
Hits are enriched below; roughly 7.9% of the tested compounds scored in any of these assays.
MCF10A rerep – inducers of DNA re-replication in MCF 10A breast cells. Potency, µM (top dose mostly 46.1 µM), most hits filed as activators. AID 624296. MCF 10A DNA re-replication, Hoechst nuclear intensity, 48 h. actives 2.9% (n = 350,000); further: nearly all actives have a fitted effect of over 50% in size
HT1080-NT tox – kills 2HG-producing HT-1080-NT fibrosarcoma cells | Potency, µM (doses to about 46.1 µM), most hits filed as cytotoxic | actives 1.6% (n = 360,000) | HT-1080-NT fibrosarcoma viability, CellTiter-Glo ATP luminescence, 48 h;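 further: NT is the 2HG producing partner of a matched IDH1 knockdown line; nearly all actives have a fitted effect of over 55% in size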
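Viability of the 2HG-overproducing fibrosarcoma line after 48 hours of compound exposure at 37 degrees C was determined by luminescence with CellTiter-Glo, and concentration-effect curves were then fitted and categorized.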
SW480 rereplic – DNA re-replication induction in SW480 cells; SW480 DNA re-replication, Hoechst DNA content imaging, 48 h; Potency, µM (titrated, usually from 46.1 µM), actives largely listed as activators; actives 1.8% (n = 340,000); further: nearly all actives have a fitted effect of over 55% in size
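First, 250 cells per well were seeded. Next, compound or vehicle (23 nL) was pinned in, plates sat 48 hr at 37 C. Finally Hoechst was added for 40 min before fluorescence scanning.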
KB-V1 cytotox – kills drug-selected multidrug resistant KB-V1 cells. KB-V1 MDR cells viability, CellTiter-Glo, 72 h. Potency, µM (doses to about 46.1 µM), actives largely listed as cytotoxic. actives 3.4% (n = 400,000). AID 1347076; further: nearly all actives have a fitted effect of over 60% in size
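Cells of the MDR subline KB-V1 are plated, dosed with compound at multiple concentrations, and incubated 72 h at 37 degrees C; CellTiter-Glo is then added and luminescence read after 10 min.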
HT1080 IDH1KD tx – HT-1080 IDH1 knockdown cell toxicity (counter line); HT-1080 IDH1 knockdown viability, ATP luminescence, 48 h; Potency, µM (top dose mostly 46.1 µM), hits mostly cytotoxic; actives 2% (n = 360,000)
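Cytotoxicity counter-line: IDH1KD HT-1080, 48 h, CellTiter-Glo. Curves classed by r2, magnitude and activity.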
KB-3-1 cytotox – kills parental KB-3-1 adenocarcinoma cells. KB-3-1 viability, CellTiter-Glo ATP luminescence, 72 h. Potency, µM (top dose mostly 46.1 µM), usual class: cytotoxic. actives 1.4% (n = 400,000). AID 1347075; further: nearly all actives have a fitted effect of over 60% in size
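KB-3-1 cells, DMEM (no phenol red) + 10% FBS; compound by pin transfer, 72 h, 37 °C. Readout: CellTiter-Glo luminescence after 10 min. Data normalized, curve-fitted.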
Each line names hits and unclear results; the compound was inactive in the other large screens; ! = a repeat was not active. The call rests on the fitted dose curve; in most records, active means well fitted curve in the direction sought with a large enough effect; inconclusive means small, poorly fitted or top-dose-only effect, or another doubt; inactive means no such curve, though single readings can be large; an effect the other way counts as inactive or inconclusive.

Cc1ccc2[nH]c(=O)c(CN(CC3CCCO3)S(=O)(=O)c3c(C)ccc4nsnc34)cc2c1 (configuration not stated)	KB-V1 cytotox 6.5µM, KB-3-1 cytotox inconclusive
COc1cc2c(cc1OC)CN(c1nc(CN3CCOCC3)nc3sc4c(c13)CCC(C)C4)CC2 (configuration not stated)	MCF10A rerep inconclusive, HT1080-NT tox inconclusive, SW480 rereplic inconclusive, HT1080 IDH1KD tx inconclusive, KB-3-1 cytotox inconclusive
O=[N+]([O-])c1ccc(O)c(C=Nc2ccc3nc(-c4ccccc4)[nH]c3c2)c1	MCF10A rerep inconclusive
Cc1onc(-c2c(Cl)cccc2Cl)c1C(=O)NC1C(=O)N2C1SC(C)(C)C2C(=O)O (configuration not stated)	KB-V1 cytotox inconclusive
COc1ccc(N2CCN(C(=S)Nc3ccc(C)cc3C)CC2)cc1	KB-V1 cytotox inconclusive
CC(C1CC1)N(C(=O)NC1CCS(=O)(=O)C1)c1ccccc1 (configuration not stated)	none
CCOC(=O)c1c(NC(=O)C2COc3ccccc3O2)sc2c1CC(C)(C)NC2(C)C (configuration not stated)	MCF10A rerep inconclusive, HT1080-NT tox inconclusive, SW480 rereplic inconclusive, HT1080 IDH1KD tx 16.4µM, KB-3-1 cytotox inconclusive
Cc1cc(NC(=O)c2noc3c2CCCCC3)nn1Cc1ccc(Cl)cc1	none
O=C(CSc1ccc(Cl)cc1)N1CCC(c2nc3ccccc3s2)CC1	MCF10A rerep inconclusive, HT1080-NT tox inconclusive, KB-V1 cytotox 10µM, KB-3-1 cytotox inconclusive
Cc1ccc(NC(=O)Cn2c(=O)nc(-c3ccccc3F)c3cc(Cl)ccc32)c(Br)c1	KB-V1 cytotox inconclusive, KB-3-1 cytotox 16.4µM (no result: MCF10A rerep, HT1080-NT tox, SW480 rereplic, HT1080 IDH1KD tx)
Cc1ccc(-c2cc(-c3ccc4c(c3)OCO4)c(C#N)c(N)n2)o1	MCF10A rerep 21µM, HT1080-NT tox inconclusive, SW480 rereplic 21µM
O=C1c2ccccc2NC(c2cccc(F)c2)N1Cc1ccccc1 (configuration not stated)	MCF10A rerep 21µM, SW480 rereplic inconclusive
COc1ccc(C(C[N+](=O)[O-])c2c(-c3ccccc3)cc3ccccn23)cc1OC (configuration not stated)	MCF10A rerep 20.6µM, SW480 rereplic inconclusive
COCCNC(=O)c1sc2nc(-c3ccccc3)cn2c1C	KB-V1 cytotox 13µM
CC1(C)CC2CC(C)(CN2S(=O)(=O)c2ccc(C(=O)Nc3ccc(S(=O)(=O)N4CCOCC4)cc3)cc2)C1 (configuration not stated)	HT1080-NT tox inconclusive, KB-V1 cytotox inconclusive, HT1080 IDH1KD tx inconclusive, KB-3-1 cytotox inconclusive
N=c1c2c(-c3ccccc3)c(-c3ccccc3)n(Cc3ccco3)c2ncn1CCCn1ccnc1	MCF10A rerep inconclusive, HT1080-NT tox inconclusive, SW480 rereplic inconclusive, KB-V1 cytotox 16µM, HT1080 IDH1KD tx inconclusive, KB-3-1 cytotox inconclusive
S=c1[nH]nc(CSc2nc3ccccc3s2)n1Cc1ccccc1	none
Cn1c(=O)cc(SCC(=O)N2CCN(c3ccccn3)CC2)c2ccccc21	MCF10A rerep inconclusive
CCn1nc(C(=O)OC(C(=O)c2c[nH]c3ccccc23)c2ccccc2)c2ccccc2c1=O (configuration not stated)	HT1080-NT tox inconclusive, KB-V1 cytotox 11.6µM, HT1080 IDH1KD tx inconclusive
O=C(N/N=C/c1cccc(Oc2ccccc2)c1)c1cccc(O)c1	MCF10A rerep inconclusive, HT1080-NT tox inconclusive, SW480 rereplic inconclusive, HT1080 IDH1KD tx 21µM, KB-3-1 cytotox inconclusive
O=C1Nc2ccccc2-n2nnnc2C1N1CCCN(Cc2ccc(F)cc2)CC1 (configuration not stated)	KB-V1 cytotox inconclusive (no result: MCF10A rerep, SW480 rereplic)
COc1ccccc1-n1c(SCC(=O)Nc2ccc3c(c2)OCO3)nc2c(c1=O)SCC2	KB-V1 cytotox 7.31µM
O=c1cc[nH]c2c(C(F)(F)F)cccc12	none
Cc1cccc(C)c1NS(=O)(=O)c1ccc(NC(=O)c2ccc(Cl)c([N+](=O)[O-])c2)cc1	MCF10A rerep inconclusive, HT1080-NT tox inconclusive, SW480 rereplic inconclusive, KB-V1 cytotox inconclusive, HT1080 IDH1KD tx inconclusive
O=C(CSc1nnc(CN2CCOCC2)n1-c1ccc(Cl)cc1)Nc1ccc2c(c1)OCO2	KB-V1 cytotox 10µM
O=C(/C=C/c1ccc(O)cc1)c1ccc(O)cc1O	MCF10A rerep 15µM, HT1080-NT tox 26µM, KB-V1 cytotox inconclusive, HT1080 IDH1KD tx 23µM, KB-3-1 cytotox inconclusive
O=C(Nc1ncc(S(=O)(=O)c2ccc([N+](=O)[O-])cc2)s1)c1cccnc1	MCF10A rerep inconclusive, HT1080-NT tox inconclusive, SW480 rereplic inconclusive, HT1080 IDH1KD tx 23.1µM
COc1ccc(C2C(C#N)=C(N)N(c3sc4c(c3C#N)CCCC4)C3=C2C(=O)CC(C)(C)C3)cc1OC (configuration not stated)	none
COCCNC(=O)/C(C#N)=C/c1cccc(NC(=O)c2ccccc2Cl)c1	MCF10A rerep inconclusive, SW480 rereplic inconclusive, HT1080 IDH1KD tx inconclusive
Cc1ccc(NS(=O)(=O)c2ccc(C)c(C(=O)Nc3ccc(S(=O)(=O)Nc4onc(C)c4C)cc3)c2)cc1	none
CCn1nc(NC(=O)C(C)C)c2cc3cccc(C)c3nc21	MCF10A rerep inconclusive, SW480 rereplic 8.2µM
CCOC(=O)c1cc(C#N)c(Oc2cccc(C(F)(F)F)c2)nc1-c1ccccc1	MCF10A rerep inconclusive
NC(CCc1ccccc1)c1csc(Nc2ccc(C(=O)NCCCO)cn2)n1 (configuration not stated)	HT1080-NT tox inconclusive (no result: MCF10A rerep, SW480 rereplic)
CCCSc1nnc(NC(=O)Nc2ccccc2)s1	MCF10A rerep inconclusive, SW480 rereplic inconclusive, KB-V1 cytotox 21µM, KB-3-1 cytotox inconclusive
COc1cccc(C(CC(=O)Nc2cccc3ccccc23)NC(=O)c2ccccc2)c1 (configuration not stated)	HT1080-NT tox inconclusive, KB-V1 cytotox 5.8µM, HT1080 IDH1KD tx inconclusive
CCN(CC)C(=S)SSC(=S)N(CC)CC	MCF10A rerep 15µM, HT1080-NT tox inconclusive, SW480 rereplic inconclusive, HT1080 IDH1KD tx 0.0052µM!
Cc1ccc(Cc2c(-c3cccc(Br)c3)nc3c(Cl)cc(C(F)(F)F)cn23)cc1	none (no result: MCF10A rerep, SW480 rereplic)
Brc1ccc(CN2CCN(Cc3c[nH]c4ccccc34)CC2)cc1	MCF10A rerep inconclusive, HT1080-NT tox 23.1µM, SW480 rereplic inconclusive, KB-V1 cytotox inconclusive, HT1080 IDH1KD tx 20.6µM, KB-3-1 cytotox inconclusive
CCOCCCn1c(SCC(=O)NCc2ccc3c(c2)OCO3)nc2ccccc2c1=O	KB-V1 cytotox 15µM
COc1cc(/C=C/C(=O)OCC(=O)NCCc2ccccc2)cc(OC)c1OC	none
CCNC(=S)NNC(=O)c1csc(C(C)C)c1	KB-V1 cytotox 21µM, KB-3-1 cytotox inconclusive
COc1ccc(NC(=O)c2cc(-c3ccc(OC)c(OC)c3)nc3ccccc23)c(OC)c1	MCF10A rerep inconclusive, KB-V1 cytotox inconclusive, KB-3-1 cytotox inconclusive
O=C(N/N=C/c1ccccc1[N+](=O)[O-])c1ccc(CN2CCOCC2)cc1	none
Cc1ccc(SCc2c(-c3ccccc3)nn(C)c2Cl)cc1	MCF10A rerep 8.2µM
